Laboratory results as given in the supplement of paper PMC4709259.
Where a name gives a salt, the structure may show the parent alone. ± gives the standard deviation.

test system: Jurkat; experiment: cell count relative to DMSO control (fraction of control); higher = more cells (less growth inhibition); details: 48 h

Structure (SMILES) | cell count
CC[C@]1(O)C[C@H]2CN(CCc3c([nH]c4ccccc34)[C@@](C(=O)OC)(c3cc4c(cc3OC)N(C=O)[C@H]3[C@@](O)(C(=O)OC)[C@H](OC(C)=O)[C@]5(CC)C=CCN6CC[C@]43[C@@H]65)C2)C1 [Vincristine Sulfate] (concentration: 25 nM) | 0.083 ± 0.066
COc1cccc2c1C(=O)c1c(O)c3c(c(O)c1C2=O)C[C@@](O)(C(=O)CO)C[C@@H]3O[C@H]1C[C@H](N)[C@@H](O)[C@H](C)O1 [Epirubicin·HCl] (concentration: 250 nM) | 0.206 ± 0.052
COc1cc(Cc2cnc(N)nc2N)cc(OC)c1OC [Trimethoprim] (concentration: 25 µM) | 0.457 ± 0.11
OCCN(CCO)c1nc(N2CCCCC2)c2nc(N(CCO)CCO)nc(N3CCCCC3)c2n1 [Dipyridamole] (concentration: 25 µM) | 0.652 ± 0.1
CC1(C)NC(=O)N(c2ccc([N+](=O)[O-])c(C(F)(F)F)c2)C1=O [Nilutamide] (concentration: 25 µM) | 0.638 ± 0.066
CC[C@@H]1C(=O)OC[C@@H]1Cc1cncn1C [Pilocarpine·HCl] (concentration: 25 µM) | 0.246 ± 0.11
C[N+]1(C)[C@@H]2CC[C@H]1C[C@@H](OC(=O)C(O)c1ccccc1)C2 (some centres undefined) [Homatropine Methylbromide] (concentration: 25 µM) | 0.565 ± 0.018
Cc1nc(Nc2ncc(C(=O)Nc3c(C)cccc3Cl)s2)cc(N2CCN(CCO)CC2)n1 [Dasatinib] (concentration: 2.5 µM) | 1.03 ± 0.063
CC(C)(S)[C@@H](N)C(=O)O [Penicillamine (D-Penicillamine)] (concentration: 25 µM) | 0.796 ± 0.074
NS(=O)(=O)c1cc2c(cc1Cl)N=CNS2(=O)=O [Chlorothiazide] (concentration: 25 µM) | 1.16 ± 0.082
O=C1[C@H](CC[C@H](O)c2ccc(F)cc2)[C@@H](c2ccc(O)cc2)N1c1ccc(F)cc1 [Ezetimibe] (concentration: 25 µM) | 0.639 ± 0.061
CC(=O)/N=c1/sc(S(N)(=O)=O)nn1C [Methazolamide] (concentration: 25 µM) | 0.925 ± 0.091
Cc1cc2c(s1)Nc1ccccc1N=C2N1CCN(C)CC1 [Olanzapine] (concentration: 25 µM) | 0.914 ± 0.1
COc1ccc2cc([C@H](C)C(=O)O)ccc2c1 [Naproxen] (concentration: 25 µM) | 0.661 ± 0.1
CC[C@H](C)[C@H](N)C1=N[C@H](C(=O)N[C@@H](CC(C)C)C(=O)N[C@H](CCC(=O)O)C(=O)N[C@H](C(=O)N[C@H]2CCCCNC(=O)[C@H](CC(N)=O)NC(=O)[C@@H](CC(=O)O)NC(=O)[C@H](Cc3cnc[nH]3)NC(=O)[C@@H](Cc3ccccc3)NC(=O)[C@H]([C@@H](C)CC)NC(=O)[C@@H](CCCN)NC2=O)[C@@H](C)CC)CS1 [Bacitracin] (concentration: 25 µM) | 0.476 ± 0.09
CC1(C)S[C@@H]2[C@H](NC(=O)[C@H](N)c3ccccc3)C(=O)N2[C@H]1C(=O)O [Ampicillin Trihydrate] (concentration: 25 µM) | 1.17 ± 0.068
CCCCc1nc(Cl)c(CO)n1Cc1ccc(-c2ccccc2-c2nnn[nH]2)cc1 [Losartan Potassium] (concentration: 25 µM) | 0.418 ± 0.1
NC12CC3CC(CC(C3)C1)C2 [Amantadine·HCl] (concentration: 25 µM) | 0.749 ± 0.17
COC(=O)[C@H](c1ccccc1Cl)N1CCc2sccc2C1 [Clopidogrel Hydrogen Sulfate] (concentration: 25 µM) | 0.942 ± 0.095
CCc1c2c(nc3ccc(OC(=O)N4CCC(N5CCCCC5)CC4)cc13)-c1cc3c(c(=O)n1C2)COC(=O)[C@]3(O)CC [Irinotecan·HCl] (concentration: 250 nM) | 0.414 ± 0.034
CN(C)CCCN1c2ccccc2CCc2ccccc21 [Imipramine·HCl] (concentration: 25 µM) | 0.525 ± 0.16
CCCOc1ccc(C(=O)OCCN(CC)CC)cc1N [Proparacaine·HCl] (concentration: 25 µM) | 1.07 ± 0.05
CC(=O)Nc1c(I)c(NC(C)=O)c(I)c(C(=O)O)c1I [Diatrizoate Meglumine] (concentration: 25 µM) | 0.846 ± 0.085
CC1(C)S[C@@H]2[C@H](NC(=O)Cc3ccccc3)C(=O)N2[C@H]1C(=O)O [Penicillin G Potassium (Benzylpenicillin)] (concentration: 25 µM) | 0.934 ± 0.041
